# Assay results taken from publication PMC7862700, “An all-to-all approach to the identification of sequence-specific readers for epigenetic DNA modifications on cytosine”.
# Assays:
# Assay in all cases: DAPPL (digital affinity profiling via proximity ligation, sequencing); 10 mM Tris-HCl pH 7.5, 50 mM NaCl, 1 mM DTT, 4% glycerol, room temperature, 30 min; GST-TFs on glutathione beads, 16-mer random dsDNA library, 0.1% formaldehyde crosslink after washing; high values mean tight binding
# Conditions in all cases: protein: recombinant; tags: N-terminal GST; dsDNA, one strand shown
# FLI1 = molecular target: T1, FLI1 (Homo sapiens, UniProt Q01543 1-452)
# T1 sequence: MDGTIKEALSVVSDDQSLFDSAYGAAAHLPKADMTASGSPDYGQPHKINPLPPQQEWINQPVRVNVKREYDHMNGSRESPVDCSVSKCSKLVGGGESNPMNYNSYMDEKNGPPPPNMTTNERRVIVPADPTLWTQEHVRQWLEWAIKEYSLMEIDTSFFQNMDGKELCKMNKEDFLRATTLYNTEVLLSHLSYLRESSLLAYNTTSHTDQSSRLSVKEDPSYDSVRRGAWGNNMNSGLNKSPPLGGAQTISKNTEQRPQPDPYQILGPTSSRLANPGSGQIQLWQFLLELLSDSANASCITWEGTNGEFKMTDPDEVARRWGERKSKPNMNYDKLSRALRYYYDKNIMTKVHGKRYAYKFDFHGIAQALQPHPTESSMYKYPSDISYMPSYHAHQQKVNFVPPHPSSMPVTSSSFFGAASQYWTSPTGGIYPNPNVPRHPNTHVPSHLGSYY
# In short: (§1)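 Beads coated with glutathione captured GST-fused human transcription factors that had been expressed in yeast, and the factors were then given DNA barcodes and pooled with a tag-only sample. The pools were incubated with 200 nmole of a random double-stranded 16-mer DNA library in Tris/NaCl/DTT/glycerol buffer for 30 min at room temperature, washed, crosslinked with 0.1% formaldehyde and proximity-ligated with BsaI/T4 ligase at 37 °C for 1 h. PCR amplification and Illumina NextSeq500 sequencing came last. Binding signal is each hexamer's read frequency for a factor divided by its frequency for the tag-only sample.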
# ELK1 = molecular target: T2, ELK1 (Homo sapiens, UniProt P19419 1-428)
# T2 sequence: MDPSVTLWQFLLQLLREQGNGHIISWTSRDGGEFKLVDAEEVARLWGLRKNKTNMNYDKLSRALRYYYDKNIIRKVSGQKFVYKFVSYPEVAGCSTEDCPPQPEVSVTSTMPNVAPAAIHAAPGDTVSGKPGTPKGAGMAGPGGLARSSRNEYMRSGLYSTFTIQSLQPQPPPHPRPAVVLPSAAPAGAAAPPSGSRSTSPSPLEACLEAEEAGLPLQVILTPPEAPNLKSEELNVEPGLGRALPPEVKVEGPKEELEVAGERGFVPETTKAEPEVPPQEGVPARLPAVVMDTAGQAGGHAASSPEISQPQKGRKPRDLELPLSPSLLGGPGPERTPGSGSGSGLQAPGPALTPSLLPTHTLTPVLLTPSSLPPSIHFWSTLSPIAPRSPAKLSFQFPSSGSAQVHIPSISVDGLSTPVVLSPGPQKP
# In short: as §1
# GABPA = molecular target: T3, GABPA (Homo sapiens, UniProt Q06546 1-454)
# T3 sequence: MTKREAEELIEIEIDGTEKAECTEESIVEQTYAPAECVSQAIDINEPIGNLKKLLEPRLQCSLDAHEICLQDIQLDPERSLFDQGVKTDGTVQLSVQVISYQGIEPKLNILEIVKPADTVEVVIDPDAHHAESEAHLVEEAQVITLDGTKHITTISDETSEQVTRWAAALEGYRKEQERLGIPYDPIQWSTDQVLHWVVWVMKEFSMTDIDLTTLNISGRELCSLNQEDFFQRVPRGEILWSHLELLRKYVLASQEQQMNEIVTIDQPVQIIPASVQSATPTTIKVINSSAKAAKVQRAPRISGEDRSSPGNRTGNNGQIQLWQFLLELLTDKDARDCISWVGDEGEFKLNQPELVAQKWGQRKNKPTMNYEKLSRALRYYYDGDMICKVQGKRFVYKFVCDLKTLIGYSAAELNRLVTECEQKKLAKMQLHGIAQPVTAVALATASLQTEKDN
# In short: as §1
# ERG = molecular target: T4, ERG (Homo sapiens, UniProt P11308 1-479)
# T4 sequence: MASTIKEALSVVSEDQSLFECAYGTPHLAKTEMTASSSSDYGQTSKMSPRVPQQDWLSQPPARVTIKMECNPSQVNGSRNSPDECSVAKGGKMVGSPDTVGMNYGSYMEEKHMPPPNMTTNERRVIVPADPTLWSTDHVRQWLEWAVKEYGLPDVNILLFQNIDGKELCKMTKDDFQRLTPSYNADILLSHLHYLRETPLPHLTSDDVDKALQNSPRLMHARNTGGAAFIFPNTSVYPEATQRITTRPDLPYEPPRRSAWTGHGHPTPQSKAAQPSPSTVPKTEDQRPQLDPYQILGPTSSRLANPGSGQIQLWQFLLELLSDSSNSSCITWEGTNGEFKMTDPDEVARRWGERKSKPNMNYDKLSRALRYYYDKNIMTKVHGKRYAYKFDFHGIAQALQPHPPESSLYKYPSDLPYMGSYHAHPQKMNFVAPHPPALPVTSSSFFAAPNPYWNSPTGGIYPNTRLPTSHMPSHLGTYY
# In short: as §1
# ELF1 = ELF1 (Homo sapiens, UniProt P32519 1-619)
# In short: as §1
# EHF = molecular target: T5, EHF (Homo sapiens, UniProt Q9NZC4 1-300)
# T5 sequence: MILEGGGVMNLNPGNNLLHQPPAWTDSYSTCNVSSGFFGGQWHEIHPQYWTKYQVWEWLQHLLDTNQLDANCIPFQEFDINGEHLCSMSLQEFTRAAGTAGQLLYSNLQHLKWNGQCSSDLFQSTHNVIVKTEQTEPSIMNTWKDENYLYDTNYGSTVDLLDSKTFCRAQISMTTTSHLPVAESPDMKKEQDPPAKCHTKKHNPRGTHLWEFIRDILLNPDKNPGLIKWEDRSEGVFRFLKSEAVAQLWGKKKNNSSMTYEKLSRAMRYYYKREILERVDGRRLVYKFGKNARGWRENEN
# In short: as §1
# SPI1 = SPI1 (Homo sapiens, UniProt P17947 1-270)
# In short: as §1
# SPIB = SPIB (Homo sapiens, UniProt Q01892 1-262)
# In short: as §1
# ELK3 = molecular target: T6, ELK3 (Homo sapiens, UniProt P41970 1-407)
# T6 sequence: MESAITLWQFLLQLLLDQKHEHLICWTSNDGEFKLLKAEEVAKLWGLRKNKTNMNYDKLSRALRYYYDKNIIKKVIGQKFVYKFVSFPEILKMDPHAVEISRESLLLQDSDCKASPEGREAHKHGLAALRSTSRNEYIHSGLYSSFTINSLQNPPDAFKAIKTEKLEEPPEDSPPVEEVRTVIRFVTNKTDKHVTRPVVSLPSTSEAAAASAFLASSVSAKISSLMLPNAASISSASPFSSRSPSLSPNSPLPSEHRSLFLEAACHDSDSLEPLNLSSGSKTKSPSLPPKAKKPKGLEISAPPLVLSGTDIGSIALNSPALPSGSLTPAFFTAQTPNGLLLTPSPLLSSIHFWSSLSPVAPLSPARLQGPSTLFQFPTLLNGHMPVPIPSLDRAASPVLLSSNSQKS
# In short: as §1
# FEV = molecular target: T7, FEV (Homo sapiens, UniProt Q99581 1-238)
# T7 sequence: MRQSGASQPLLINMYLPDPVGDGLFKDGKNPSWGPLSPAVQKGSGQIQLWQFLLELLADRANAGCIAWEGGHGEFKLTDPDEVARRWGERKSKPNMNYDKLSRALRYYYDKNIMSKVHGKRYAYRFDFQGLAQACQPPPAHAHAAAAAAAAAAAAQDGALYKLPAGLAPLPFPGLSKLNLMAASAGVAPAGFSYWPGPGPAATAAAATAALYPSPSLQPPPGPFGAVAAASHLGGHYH
# In short: as §1
# ETV5 = ETV5 (Homo sapiens, UniProt P41161 1-510)
# In short: as §1
# SPIC = molecular target: T8, SPIC (Homo sapiens, UniProt Q8N5J4 1-248)
# T8 sequence: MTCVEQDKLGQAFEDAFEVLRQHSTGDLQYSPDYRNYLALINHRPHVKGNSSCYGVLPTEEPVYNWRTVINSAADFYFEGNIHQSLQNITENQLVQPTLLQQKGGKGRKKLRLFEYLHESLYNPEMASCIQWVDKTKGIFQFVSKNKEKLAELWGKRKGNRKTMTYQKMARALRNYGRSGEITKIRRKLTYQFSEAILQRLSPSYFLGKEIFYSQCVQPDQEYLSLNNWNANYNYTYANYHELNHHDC
# In short: as §1
# ELF4 = ELF4 (Homo sapiens, UniProt Q99607 1-663)
# In short: as §1
# ELK4 = molecular target: T9, ELK4 (Homo sapiens, UniProt P28324-2 1-405)
# T9 sequence: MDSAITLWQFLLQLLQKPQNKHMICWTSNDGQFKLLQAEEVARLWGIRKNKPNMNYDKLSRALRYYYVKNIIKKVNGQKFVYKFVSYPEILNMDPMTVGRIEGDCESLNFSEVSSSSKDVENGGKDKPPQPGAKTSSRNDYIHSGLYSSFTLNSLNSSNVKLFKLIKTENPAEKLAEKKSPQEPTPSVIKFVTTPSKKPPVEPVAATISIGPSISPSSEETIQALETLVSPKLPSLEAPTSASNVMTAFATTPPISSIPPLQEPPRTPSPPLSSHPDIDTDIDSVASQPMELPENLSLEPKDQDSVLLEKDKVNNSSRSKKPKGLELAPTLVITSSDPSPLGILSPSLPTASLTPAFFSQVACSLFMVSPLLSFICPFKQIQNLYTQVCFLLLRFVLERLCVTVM
# In short: as §1
# ETV2 = molecular target: T10, ETV2 (Homo sapiens, UniProt O00321 1-342)
# T10 sequence: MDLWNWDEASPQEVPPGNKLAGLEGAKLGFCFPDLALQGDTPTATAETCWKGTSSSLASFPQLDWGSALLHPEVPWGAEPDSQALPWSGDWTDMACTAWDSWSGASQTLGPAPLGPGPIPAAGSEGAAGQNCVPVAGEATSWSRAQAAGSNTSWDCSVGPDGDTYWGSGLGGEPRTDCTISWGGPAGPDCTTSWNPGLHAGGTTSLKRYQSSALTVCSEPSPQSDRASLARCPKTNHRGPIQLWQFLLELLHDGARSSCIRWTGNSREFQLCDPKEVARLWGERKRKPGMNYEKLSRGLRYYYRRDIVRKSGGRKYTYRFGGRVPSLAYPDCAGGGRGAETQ
# In short: as §1
# ELF3 = molecular target: T11, ELF3 (Homo sapiens, UniProt P78545 1-371)
# T11 sequence: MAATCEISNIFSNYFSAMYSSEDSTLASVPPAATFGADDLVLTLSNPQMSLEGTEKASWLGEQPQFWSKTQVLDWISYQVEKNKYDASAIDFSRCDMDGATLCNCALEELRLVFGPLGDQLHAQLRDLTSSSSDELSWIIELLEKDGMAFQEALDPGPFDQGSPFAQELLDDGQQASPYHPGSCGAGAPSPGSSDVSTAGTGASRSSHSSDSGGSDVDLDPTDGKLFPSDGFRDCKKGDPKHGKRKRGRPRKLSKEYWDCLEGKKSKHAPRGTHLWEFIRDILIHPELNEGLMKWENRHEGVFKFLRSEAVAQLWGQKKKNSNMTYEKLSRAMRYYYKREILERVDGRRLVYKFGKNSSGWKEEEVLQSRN
# In short: as §1
# ETV1 = ETV1 (Homo sapiens, UniProt P50549 1-477)
# In short: as §1
# ELF4, sequence (Q99607 whole entry): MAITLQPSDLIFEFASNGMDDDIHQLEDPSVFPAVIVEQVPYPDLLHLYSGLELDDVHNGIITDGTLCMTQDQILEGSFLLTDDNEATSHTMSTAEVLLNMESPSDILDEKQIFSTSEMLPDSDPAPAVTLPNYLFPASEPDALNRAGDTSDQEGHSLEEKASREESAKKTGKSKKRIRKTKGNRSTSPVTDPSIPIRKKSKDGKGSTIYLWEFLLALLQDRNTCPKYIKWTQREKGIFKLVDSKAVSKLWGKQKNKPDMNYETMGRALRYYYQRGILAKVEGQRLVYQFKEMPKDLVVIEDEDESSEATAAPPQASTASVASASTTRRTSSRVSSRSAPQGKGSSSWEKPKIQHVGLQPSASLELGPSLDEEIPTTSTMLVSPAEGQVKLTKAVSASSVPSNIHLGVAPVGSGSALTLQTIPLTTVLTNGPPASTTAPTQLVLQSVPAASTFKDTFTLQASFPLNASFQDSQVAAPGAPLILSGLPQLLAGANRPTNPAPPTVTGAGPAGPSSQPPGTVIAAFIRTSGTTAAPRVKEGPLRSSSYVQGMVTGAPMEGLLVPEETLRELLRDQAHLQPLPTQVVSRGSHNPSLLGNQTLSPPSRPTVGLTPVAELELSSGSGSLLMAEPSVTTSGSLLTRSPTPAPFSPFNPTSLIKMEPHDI
# ETV5, sequence (P41161 whole entry): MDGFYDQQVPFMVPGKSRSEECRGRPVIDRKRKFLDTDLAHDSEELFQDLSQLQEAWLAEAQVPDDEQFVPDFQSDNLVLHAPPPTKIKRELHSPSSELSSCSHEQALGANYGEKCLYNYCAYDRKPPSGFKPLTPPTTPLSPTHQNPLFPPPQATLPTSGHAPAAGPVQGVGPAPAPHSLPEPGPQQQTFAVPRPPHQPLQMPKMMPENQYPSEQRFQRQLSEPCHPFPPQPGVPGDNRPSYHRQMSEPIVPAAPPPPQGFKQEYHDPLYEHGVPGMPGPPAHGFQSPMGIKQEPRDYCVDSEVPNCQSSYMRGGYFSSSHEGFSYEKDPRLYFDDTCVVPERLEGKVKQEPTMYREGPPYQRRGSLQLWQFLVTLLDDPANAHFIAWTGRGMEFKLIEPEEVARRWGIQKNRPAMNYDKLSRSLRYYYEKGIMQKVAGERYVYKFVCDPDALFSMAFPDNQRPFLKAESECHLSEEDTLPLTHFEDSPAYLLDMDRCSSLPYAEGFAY
# ELF1, sequence (P32519 whole entry): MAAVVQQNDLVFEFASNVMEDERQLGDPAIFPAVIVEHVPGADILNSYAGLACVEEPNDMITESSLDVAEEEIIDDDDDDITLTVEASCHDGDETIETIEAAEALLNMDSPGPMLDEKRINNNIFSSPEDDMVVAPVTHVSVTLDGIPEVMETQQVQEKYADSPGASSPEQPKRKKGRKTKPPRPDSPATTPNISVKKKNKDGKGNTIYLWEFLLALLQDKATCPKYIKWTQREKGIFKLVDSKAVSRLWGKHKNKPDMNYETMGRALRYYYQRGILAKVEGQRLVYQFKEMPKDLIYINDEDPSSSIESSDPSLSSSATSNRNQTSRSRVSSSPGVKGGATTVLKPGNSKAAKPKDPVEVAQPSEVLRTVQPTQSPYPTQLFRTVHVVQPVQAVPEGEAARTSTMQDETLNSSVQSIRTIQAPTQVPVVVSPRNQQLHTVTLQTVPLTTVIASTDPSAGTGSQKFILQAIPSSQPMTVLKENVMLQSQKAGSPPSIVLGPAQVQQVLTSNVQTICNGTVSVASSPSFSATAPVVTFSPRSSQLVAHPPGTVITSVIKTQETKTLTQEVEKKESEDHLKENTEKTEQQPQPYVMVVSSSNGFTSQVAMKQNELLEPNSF
# SPIB, sequence (Q01892 whole entry): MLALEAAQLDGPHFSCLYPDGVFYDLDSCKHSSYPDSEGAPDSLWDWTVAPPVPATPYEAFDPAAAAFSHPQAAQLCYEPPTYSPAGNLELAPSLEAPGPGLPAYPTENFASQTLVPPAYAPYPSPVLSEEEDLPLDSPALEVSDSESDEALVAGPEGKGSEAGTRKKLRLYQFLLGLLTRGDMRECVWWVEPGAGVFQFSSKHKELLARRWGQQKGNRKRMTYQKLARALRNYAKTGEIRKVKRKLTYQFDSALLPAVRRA
# ETV1, sequence (P50549 whole entry): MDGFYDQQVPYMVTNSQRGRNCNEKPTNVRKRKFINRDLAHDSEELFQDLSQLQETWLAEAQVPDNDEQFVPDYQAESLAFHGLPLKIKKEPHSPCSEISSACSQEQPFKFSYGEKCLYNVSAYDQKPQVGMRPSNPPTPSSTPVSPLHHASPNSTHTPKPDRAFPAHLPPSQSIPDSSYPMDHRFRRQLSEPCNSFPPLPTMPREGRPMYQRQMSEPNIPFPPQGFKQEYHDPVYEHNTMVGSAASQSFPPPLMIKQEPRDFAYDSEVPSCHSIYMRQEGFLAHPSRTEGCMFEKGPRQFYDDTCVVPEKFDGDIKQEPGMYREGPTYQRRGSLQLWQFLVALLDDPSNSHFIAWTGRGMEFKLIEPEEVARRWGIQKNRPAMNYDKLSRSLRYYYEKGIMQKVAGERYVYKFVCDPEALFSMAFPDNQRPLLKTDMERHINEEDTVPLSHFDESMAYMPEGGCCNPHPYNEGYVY
sequence,measurement,setting,value
CACCAA,binding signal,FLI1,"1.02 fold enrichment (6-mer frequency, TF over GST control)"
same,binding signal,ELK1,"1.16 fold enrichment (6-mer frequency, TF over GST control)"
same,binding signal,GABPA,"1.03 fold enrichment (6-mer frequency, TF over GST control)"
same,binding signal,ERG,"1.07 fold enrichment (6-mer frequency, TF over GST control)"
same,binding signal,ELF1,"1.12 fold enrichment (6-mer frequency, TF over GST control)"
same,binding signal,EHF,"1.06 fold enrichment (6-mer frequency, TF over GST control)"
same,binding signal,SPI1,"1.07 fold enrichment (6-mer frequency, TF over GST control)"
same,binding signal,SPIB,"1.04 fold enrichment (6-mer frequency, TF over GST control)"
same,binding signal,ELK3,"1.15 fold enrichment (6-mer frequency, TF over GST control)"
same,binding signal,FEV,"1.12 fold enrichment (6-mer frequency, TF over GST control)"
same,binding signal,ETV5,"1.1 fold enrichment (6-mer frequency, TF over GST control)"
same,binding signal,SPIC,"1.12 fold enrichment (6-mer frequency, TF over GST control)"
same,binding signal,ELF4,"1.12 fold enrichment (6-mer frequency, TF over GST control)"
same,binding signal,ELK4,"1.13 fold enrichment (6-mer frequency, TF over GST control)"
same,binding signal,ETV2,"1.12 fold enrichment (6-mer frequency, TF over GST control)"
same,binding signal,ELF3,"1.1 fold enrichment (6-mer frequency, TF over GST control)"
same,binding signal,ETV1,"1.01 fold enrichment (6-mer frequency, TF over GST control)"
